Results: PubChem BioAssay

Biological target: Homeobox protein Hox-A13 (Mus musculus) (UniProt Q62424)
Assay: inhibitors of HoxA13-DNA binding, primary screen, biochemical, fluorescence polarization, labeled oligonucleotide (AID 1185)
Settings: 15 min, higher = more signal, called active from +8 up or from −8 down

Sequence of Homeobox protein Hox-A13 (Mus musculus) (Q62424 whole entry, looked up): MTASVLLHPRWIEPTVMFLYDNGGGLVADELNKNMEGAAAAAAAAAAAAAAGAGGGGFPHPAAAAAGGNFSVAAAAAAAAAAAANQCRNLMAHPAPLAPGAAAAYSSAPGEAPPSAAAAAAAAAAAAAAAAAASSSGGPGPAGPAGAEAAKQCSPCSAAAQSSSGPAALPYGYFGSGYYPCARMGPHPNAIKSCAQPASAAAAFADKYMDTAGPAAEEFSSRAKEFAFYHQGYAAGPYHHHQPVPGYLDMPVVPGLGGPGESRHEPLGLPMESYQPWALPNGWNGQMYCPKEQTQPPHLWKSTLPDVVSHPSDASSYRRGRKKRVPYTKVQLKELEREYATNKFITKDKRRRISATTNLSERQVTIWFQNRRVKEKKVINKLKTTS

z-score, inactive:
COc1cc(OC)c(C(O)C2C=CC3C(=O)N(c4ccccc4)C(=O)C3N2Nc2ccc(C(C)C)cc2)cc1Br (stereo not drawn) -1.37
CC(C)c1nc2cc(Br)ccc2c(=O)o1 -0.27
CN1C(=O)[C@@H]2[C@@H](CC(COc3ccccc3)=C3[C@@H](CCc4ccccc4)OB(O)C[C@@H]32)C1=O -6.67
O=C(NCCN1CCOCC1)[C@@H]1c2ccccc2C(=O)N(Cc2ccc(OC(F)(F)F)cc2)[C@H]1c1ccc(CO)cc1 -4.13
CN(C)c1ccc(C(O)C2C=CC3C(=O)N(Cc4ccccc4)C(=O)C3N2n2cnnc2)cc1 (stereo not drawn) -0.863
CC(C)C(O)C1C=CC2C(=O)NC(=O)C2N1Nc1ccccn1 (stereo not drawn) -3.11
COc1ccc([Si](C)(C)[C@@H]2[C@@H](CC(=O)N3Cc4ccccc4C[C@H]3CO)O[C@]3(C(=O)N(Cc4ccc(N5CCOC5=O)cc4)c4ccccc43)[C@H]2C)cc1 -1.43
COCCOC(=O)N1C(=O)[C@@]2(c3cc(C#CCC(C(=O)OC)C(=O)OC)ccc31)[C@H](C(=O)Nc1nc3ccccc3s1)[C@H]1C(=O)O[C@H](c3ccccc3)[C@H](c3ccccc3)N1[C@@H]2c1ccc(O)cc1 -1.93
COc1cc(CO)cc(I)c1O[C@H]1C=C(C(=O)NCCO)C[C@@H](NC2CCCCCC2)[C@@H]1O -7.19
O=C(NC1CC1)[C@@H]1c2ccccc2C(=O)N(Cc2ccc(OC(F)(F)F)cc2)[C@H]1c1ccc(CO)cc1 -3.51
CCOC(=O)C1=CC[C@@H](c2ccc(OC)cc2)N(S(=O)(=O)c2ccc(C)cc2)[C@H]1CC -0.507
CC1CC/C=C\[C@H]2OC34C=CCN(C(C)(C)C)C(=O)[C@H]3N(CCCO)C(=O)[C@@H]4C2C(=O)O1 (stereo partly drawn) -3.59
C=C(C)[C@@H]1CC=C(C(O)C2C=CC3C(=O)N(c4ccccc4)C(=O)C3N2Nc2ccc([N+](=O)[O-])cc2)CC1 (stereo partly drawn) -1.49
C=CCOC(=O)[C@@H]1[C@H]2C(=O)O[C@H](c3ccccc3)[C@H](c3ccccc3)N2[C@H](c2ccc(OCCOC(=O)[C@H]3C[C@H]4C(=O)NCC(=O)N4[C@H]3c3cccc(OCCO)c3)cc2)[C@@]12C(=O)Nc1ccc(I)cc12 0.337
COC(=O)[C@H](Cc1ccccc1)N1CC2=CCCC=C[C@@H]2[C@H]1[C@H](O)Cc1ccccc1 -6.25
CC(=O)OCC1C2CC[C@H]3C(OCc4ccc(F)cc4C(F)(F)F)OC[C@]4(C)[C@H]3C2=C(CN4C(=O)OC(C)(C)C)[C@H](C)C1COC(C)=O (stereo partly drawn) -3.13
CC(=O)c1ccc(C(O)C2C=CC3C(=O)N(c4ccccc4)C(=O)C3N2Nc2ccc(C(C)C)cc2)cc1 (stereo not drawn) -2.09
CC(C)NC(=O)[C@@]1(C)c2ccccc2C(=O)N(Cc2ccccc2)[C@H]1c1ccc(CO)cc1 -2.37
CCCCC(O)C1C=CC2C(=O)N(c3ccccc3)C(=O)C2N1Nc1ccc([N+](=O)[O-])cc1 (stereo not drawn) -4.62
Cc1ccc(S[C@]2(C(=O)NC3CC3)CC(=O)N(C(C)C)[C@@H]2c2ccc(CO)cc2I)cc1 -4.06
COCCOC(=O)N1C(=O)[C@@]2(c3cc(C#CCC(C(=O)OC)C(=O)OC)ccc31)[C@H](C(=O)Nc1nc3ccccc3s1)[C@H]1C(=O)O[C@H](c3ccccc3)[C@H](c3ccccc3)N1[C@@H]2c1ccc(OCCO)cc1 1.46
COC(=O)C1=CC(CCCO)=CC(c2cccs2)N(Cc2cc3c(cc2Br)OCO3)C=C1C(=O)OC (stereo not drawn) -4.49
CN1C(=O)C2C(C1=O)C1C=C(c3ccc(CO)cc3)C2C(C2CC2)N1C (stereo not drawn) -5.37
COCCCNC(=O)[C@@H]1c2ccccc2C(=O)N(Cc2ccc(OC(F)(F)F)cc2)[C@H]1c1ccc(CO)cc1 -3.51
COCCCNC(=O)[C@@]1(CCC(=O)OC(C)(C)C)COC(c2ccc(OCCCO)cc2)=N1 -5.74
O=C(O)[C@H](Cc1ccccc1)n1cc(C2(O)CCCCC2)nn1 -1.04
CN(C)CCCC[C@@H]1NC(=O)[C@@H]2C[C@H](C(=O)NCCCCCCNC(=O)CS)[C@H](c3ccc(O)cc3)N2C1=O -1.31
COC(=O)[C@@]1(Cc2ccc(OC)cc2)[C@H]2c3cc(C(=O)N4CCCC4)n(CCn4cc([N+](=O)[O-])nc4C)c3C[C@H]2CN1C(=O)c1ccccc1 -2.67
